USP30 inh: blocks human USP30 ubiquitin-rhodamine cleavage; inhibition, % at 25 µM; 5.3% of 47,000 active; purified USP30, Ub-rhodamine cleavage fluorescence
USP17 inh: inhibitors of human USP17 deubiquitinase; A8MUK1; purified USP17, Ub-rhodamine cleavage fluorescence, 3 h; inhibition, % at 50 µM; 6.5% of 47,000 active
USP28 block: inhibitors of human USP28 deubiquitinase. Q96RU2. purified USP28, Ub-rhodamine cleavage fluorescence, 30 min. inhibition, % at 25 µM. 3% of 47,000 active
* marks the source's active call; other numbers are inactive results; i = inactive; · = not tested or not shown. In the library only some 11% were active in any assay of this set; here they are far more common. Rule as the data show it: active = inhibition above about 30%; inactive = the rest.

SMILES	USP30 inh	USP17 inh	USP28 block
CC12CCCC(O1)c1c(cc3c(c1O)C(=O)c1c(O)cc(O)cc1C3=O)O2 (stereo not drawn)	-125	-22	-26
Cc1ccccc1CSCC(=O)Nc1ccc2[nH]c(=O)[nH]c2c1	42*	45*	32*
c1ccc(-c2nc(-c3ccnc(N4CCOCC4)c3)no2)cc1	14	11	5
CCc1ccc(C(C)NC(=O)C2CCN(c3ccc4nncn4n3)CC2)cc1 (stereo not drawn)	9	7	54*
Cc1ccc(CNC(=O)C2CCCN(c3cnc4nccnc4c3)C2)cc1 (stereo not drawn)	i	-138	-248
N#Cc1ccc(Cl)cc1NC(=O)COC(=O)c1n[nH]c2ccccc12	-74	-13	-10
c1ccc(CN=C(Nc2ccccc2)Nc2ccccc2)cc1	13	-8	-8
COc1ccc(C(=O)N2CCC(=O)N(C)C[C@H]3COc4ccc(C)cc4[C@H]32)cc1	0	0	-2
Cc1ccccc1CCNCc1c(C(=O)O)c(C)n(-c2ccccc2)c1C	-33	16	-5
CCC(C(=O)Nc1ccc(C)cc1C)n1c(C)nc2onc(C)c2c1=O (stereo not drawn)	38*	31*	15
COc1ccc(N2CCN(C(=O)CN3C(=O)[C@H]4CCCN4c4ncccc43)CC2)cc1	-74	34*	-20
COC(=O)c1ccc2c(c1)C(=O)c1ccccc1CO2	24	26	32*
COc1ccc(CCN(C)Cc2c([C@@H]3CCCO3)[nH]c3ncccc23)cc1OC	-6	7	7
COc1ccc(CC(=O)NCc2cc3ccccc3s2)cc1OC	-23	-6	9
Cc1ccc(-c2c[n+](CC(=O)Nc3cccc4ccccc34)c3n2CCC3)cc1	34*	7	18
O=S(=O)(c1ccc(F)cc1)N1CCN(c2cnn3cnnc3c2)CC1	5	7	8
CCN1CCn2cc(S(=O)(=O)NCc3ccccc3F)cc2C1=O	-5	0	-2
Cc1nnc(SC(C)C(=O)Nc2ccc3[nH]c(=O)[nH]c3c2)n1Cc1ccccc1 (stereo not drawn)	-27	-6	4
CCC(=O)N1CCCC(Cc2cc(-c3ccccc3)no2)(C(=O)N(C)C)C1 (stereo not drawn)	·	8	·
O=C(C1CCCCC1)N1CCCC(c2nn(CCOc3ccccc3)c3nccnc23)C1 (stereo not drawn)	33*	31*	20
CC1CN(C(=O)c2cccn(Cc3c(Cl)cccc3Cl)c2=O)CC(C)O1 (stereo not drawn)	17	0	7
COc1ccccc1C(=O)NCc1noc(-c2ccccc2)n1	0	·	-10
Cc1nc(-c2ccc(C)c(S(=O)(=O)NC(C)C(=O)Nc3ccc(C)c(F)c3)c2)no1 (stereo not drawn)	36*	3	24
CCN1CCN(C(=O)c2cc3occc3c(Nc3ccc(OC)cc3)n2)CC1	0	-5	0
CCS(=O)(=O)N1CCCc2cc(C(=O)Nc3ccccc3OC)ccc21	13	17	9
SMILES	USP30 inh	USP17 inh	USP28 block
COc1ccc(-c2nnn(Cc3ccc(-c4ccccc4)cc3)n2)cc1OC	1	4	-4
CO[C@@H]1C(=O)CC[C@]2(CO2)[C@@]1(O)[C@@]1(C)O[C@@H]1CC=C(C)C	13	5	6
O=C(NC1CCN(Cc2ccccc2)CC1)C1CCCN(S(=O)(=O)N2CCOCC2)C1 (stereo not drawn)	0	-9	-10
Cn1cnc(S(=O)(=O)N2CCC(C3CCCCN(CCc4ccccc4)C3=O)CC2)c1 (stereo not drawn)	4	6	1
O=C(c1nnn(-c2ccccc2)n1)N1CCC(Cc2ccccc2)CC1	31*	10	39*
Cc1nc2cc(N3CC(C(=O)NCc4ccccc4)CC3=O)ccc2o1 (stereo not drawn)	19	14	3
COc1ccc(-c2cc(C(=O)N3CCN(c4ccc([N+](=O)[O-])cc4)CC3)[nH]n2)cc1	i	-191	-259
COC(=O)c1ccc(C)c(NC(=O)c2nn(Cc3ccccc3)c(=O)c3ccccc23)c1	-111	-4	-2
O=C(C1CCCC1)N1CCC(c2nc3c(nnn3Cc3c(F)cccc3Cl)c(=O)[nH]2)CC1	11	-2	-5
CCc1cc2c(=O)n(CC(=O)N3c4ccccc4CC3C)cnc2s1 (stereo not drawn)	-54	-18	-12
Cc1cc(N2CCN(c3ncccn3)CC2)nc2ccc(NC(=O)/C=C/c3ccccc3Cl)cc12	10	51*	40*
CSCc1cc(NCc2ccccc2)nc(-c2ccncc2)n1	41*	23	22
CNc1cc(C2CCCN2S(=O)(=O)N2CCOCC2)nc(C)n1 (stereo not drawn)	-16	-1	-6
Nc1cc(C2CCN(C(=O)CCCc3ccccc3)CC2)no1	·	-1	·
Cc1c(Cl)cccc1NC(=O)Cn1ccc2ccccc2c1=O	-37	71*	-7
O=C(CN1C(=O)c2ccccc2S1(=O)=O)Nc1c(F)cccc1F	14	2	9
COc1ccc(-c2cc3c(=O)n(CC(=O)NCCN(C)C)ncn3n2)cc1	2	-9	-5
O=C(NC1CCN(c2nc(-c3cccnc3)nc3ccccc23)CC1)c1cccnc1	3	9	52*
O=C(Nc1ccc(Br)cc1)c1cnc2ccccc2n1	-200	-12	-21
CC1CCC(NC(=O)c2ccccc2N2C(=O)N3CCc4c([nH]c5ccccc45)[C@@]3(C)C2=O)CC1 (stereo partly drawn)	-9	5	-2
O=C(c1cc(CC2(NC3CCCCC3)COC2)no1)N1CCCCC1	-45	-23	-2
Cc1cc(C)c(S(=O)(=O)N2CC(c3ccccc3)CC2=O)c(C)c1 (stereo not drawn)	6	1	3
CC(=O)c1ccc(NC(=O)C2CCN(S(=O)(=O)c3cccnc3)CC2)cc1	35*	14	13
COc1ccc(CNS(=O)(=O)c2ccc3c(c2)NC(=O)CC(C)S3)cc1 (stereo not drawn)	-16	-6	0
COc1ccc(-c2nnn(CC(=O)N(c3ccc(C4CCCCC4)cc3)C(C(=O)NC(C)(C)C)c3ccc(F)cc3)n2)cc1OC (stereo not drawn)	-4	-14	5
SMILES	USP30 inh	USP17 inh	USP28 block
O=C(CSc1nc2c(cnn2-c2ccccc2)c(=O)[nH]1)Nc1ccc(Cl)cc1F	30*	-26	15
Cc1ccc(-c2onc(C)c2C)cc1S(=O)(=O)NCc1ccccc1	35*	22	15
Cc1cc(C)n(CCCC(=O)N2CC[C@H](c3ccccc3)[C@H]3NCCCC[C@H]32)n1	-6	-10	-5
CCOC(=O)N1CCc2c(sc3c2c(=O)n(-c2ccc(CC)cc2)c(=O)n3CC(=O)N2CCCCC2C)C1 (stereo not drawn)	26	16	20
Cc1ccc2ccc3c(c2n1)OC(N)=C(C#N)C3c1ccncc1 (stereo not drawn)	-8	6	-20
O=C(NCCC1=CCCCC1)c1cnn2c3c(cnc12)CCCCCC3	38*	20	28
COc1ccc(-c2[nH]c3ncccc3c2CN2CCCC2)cc1	-36	-9	-8
O=C(Nc1nc2c(s1)CN(C(=O)c1cc(-c3ccco3)on1)CC2)C1CCCO1 (stereo not drawn)	-136	33*	20
CCOc1ccc(OCc2ccc(C(=O)NC3CCCCCC3)o2)cc1	-56	-16	0
CC(=O)C1=C(C)Nc2nc3ccccc3n2C1c1ccc(O)cc1 (stereo not drawn)	-19	35*	1
Cc1cccc(S(=O)(=O)N2C[C@H]3C[C@H](C(=O)N4CCOCC4)[C@@H](C2C)N3C)c1 (stereo partly drawn)	18	12	4
CN(C)c1ccc(C(=O)Nc2ccc(S(=O)(=O)N3CCCC3)cc2)cc1	-28	-8	42*
